Consider nine compounds from PubChem BioAssay (NCI).

The panel holds about 83,000 compounds, 20% with a hit somewhere; the sample as a whole holds those more often.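 Testing used 96-well plates and a 48-hour single-concentration exposure. Example: -40 means 40% of the starting cells died.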 Values without a mark were called inactive. The source made the active and inactive calls. How the source made its calls: active means growth percent below 10; inactive means the rest.

What all share (test): NCI-60 one-dose screen, 48 h (100 = growth as untreated, 0 = no growth, -100 = all killed)
Holding throughout (conditions): 10 µM unless noted

The subject of experiment [1] is HCT-15 colon.
Experiment [2] deals with HT29 colon.
The test system of experiment [3] is SNB-75 CNS.
In experiment [4] the test system is SNB-19 CNS.
In experiment [5] the test system is U251 CNS.
In experiment [6] the test system is PC-3 prostate.
Experiment [7] deals with SK-MEL-5 melanoma.
For experiment [8], the system named is LOX IMVI melanoma.
The subject of experiment [9] is SK-MEL-28 melanoma.
The test system of experiment [10] is SK-MEL-2 melanoma.
For experiment [11], the system named is EKVX NSCLC.
The subject of experiment [12] is SN12C renal.
Experiment [13] deals with UO-31 renal.
Experiment [14] has as its system TK-10 renal.
Experiment [15] has as its system ACHN renal.
Experiment [16] has as its system CAKI-1 renal.
Experiment [17] deals with A498 renal.
The test system of experiment [18] is CCRF-CEM leukemia.
Experiment [19] deals with MOLT-4 leukemia.

`O=C(O)CCCCCCCCCCN1C(=O)/C(=C2/C(=O)N(CC(=O)O)c3ccc(Br)cc32)SC1=S`: the growth in experiment [1] is 44.2%; in experiment [2] it was 100%; in [3] it was 92.5%; in [4], 99.9%; in experiment [5], 72%; in experiment [6], 74.8%. The growth in experiment [7] was 81.2%; in experiment [8], 78.2%; in [9], 104%; in experiment [10], 100%; in experiment [11], 97.2%; in [12], 86.3%. In addition, the growth in experiment [13] was 72.8%; in experiment [14], 128%; in experiment [15], 84.2%; in [16], 83.8%; in [17], 95.2%; in experiment [18] it was 71.4%. In addition, the growth in experiment [19] was 34.2%.
As for `O=C1/C(=C/c2cccc(Br)c2)COc2ccc(O)cc21`, the growth in experiment [1] is 21.4%; in [2], 15%; in [3], 64.4%; in experiment [4] it was 45.1%; in experiment [5], 18.3%; in experiment [6] it was 51.2%. Besides, the growth in [7] is 88.3%; in [8] it was -37.1% (active); in experiment [9], 98.8%; in [10] it was 79.2%; in experiment [11], 78.4%; in experiment [12] it was 4.81% (active). In addition, the growth in experiment [13] is 54.1%; in experiment [14], 93.1%; in experiment [15] it was 54.6%; in experiment [16], 63.5%; in experiment [17], 99.5%; in experiment [18] it was 0.865% (active). For the same compound, the growth in experiment [19] is 6.15% (active).
As for `COc1ccc(CNc2ccc3nc(NC(=O)CN4CCCCCC4)sc3c2)cc1`, the growth was 70.9% in experiment [1]; 60.6% in experiment [2]; 131% in [3]; 96.1% in experiment [4]; 85.4% in experiment [5]; 65.8% in experiment [6]. For the same compound, the growth in [7] was 67.8%; in [8], 78.5%; in experiment [9] it was 101%; in experiment [10] it was 85.4%; in [11], 80.1%; in experiment [12], 87.3%. The growth in experiment [13] is 80.6%; in experiment [14] it was 117%; in experiment [15], 89.8%; in experiment [16] it was 85.2%; in experiment [17], 90.3%; in experiment [18] it was 58.6%. For the same compound, the growth in experiment [19] is 61.1%.
For the compound `O=C1C(Cl)=C(Nc2ccccc2)C(=O)c2ccccc21`, the growth in experiment [1] is -78.2% (active); in experiment [2], -75.1% (active); in [3], 97.8%; in experiment [4], 54.2%; in [5], -41.8% (active); in experiment [6], 39.7%. Also, the growth in experiment [7] is -85.3% (active); in experiment [8] it was -85.5% (active); in experiment [9] it was -91.9% (active); in experiment [10], -65.9% (active); in experiment [11] it was -91.9% (active); in experiment [12] it was -73.5% (active). Besides, the growth in experiment [13] is -42.5% (active); in experiment [14], 172%; in [15], -86.5% (active); in [16], -83.6% (active); in experiment [17] it was 46.9%; in [18], -10.5% (active). The growth in experiment [19] is -20.1% (active).
As for `COC1/C=C/OC2(C)Oc3c(C)c(O)c4c(O)c(c(/C=N/N(c5ccccc5)c5ccccc5)c(O)c4c3C2=O)NC(=O)C(C)=C/C=C/C(C)C(O)C(C)C(O)C(C)C(OC(C)=O)C1C` (stereo unspecified), the growth in [1] is 41.4%; in [2], 45.5%; in experiment [3], 66.9%; in [4], 71.2%; in experiment [5], 41.8%; in experiment [6], 38.7%. Moreover, the growth in experiment [7] is -98.8% (active); in [8], 47.4%; in [9] it was 39.1%; in [10] it was 82.2%; in [11], 67%; in [12] it was 70.9%. Further, the growth in [13] is 65.8%; in experiment [14], 55.8%; in experiment [15], 65%; in experiment [16], 66.8%; in experiment [17], 91.3%; in [18] it was 21.7%. Further, the growth in experiment [19] is 35.1%.
Turning to `COc1ccc(/C=N/NC(=O)Cn2c(-c3ccc(S(C)(=O)=O)cc3)nc3ccccc32)cc1`, the growth is 98.8% in [1]; 103% in experiment [2]; 101% in [3]; 100% in experiment [4]; 106% in experiment [5]; 93.2% in experiment [6]. The growth in experiment [7] was 96.7%; in experiment [8] it was 114%; in experiment [9], 102%; in experiment [10], 107%; in [11] it was 97%; in experiment [12], 99.9%. The growth in [13] was 75.9%; in experiment [15], 105%; in [16], 93%; in experiment [17] it was 95%; in experiment [18], 106%; in experiment [19], 141%.
As to `COC(=O)c1c(C)nc(C)c2c1C(=O)C=C(NCc1ccccc1)C2=O`, the growth in experiment [1] was 73.3%; in [2], 92%; in experiment [3] it was 88.9%; in [4], 93.2%; in experiment [5], 99%; in [6] it was 75.6%. Also, the growth in experiment [7] is 51.4%; in experiment [10], 72.8%; in experiment [11], 71.5%; in experiment [12] it was 88.6%; in [13], 74.2%; in experiment [14], 119%. Also, the growth in experiment [15] was 76%; in experiment [16], 81.5%; in experiment [17] it was 124%; in experiment [18], 89.1%; in experiment [19] it was 75.9%.
On to `O=C1/C(=C/c2ccc(Cl)cc2)CN(C(=O)C(Cl)Cl)C/C1=C\c1ccc(Cl)cc1`, for which the growth in [1] was -70% (active); in experiment [2], -31% (active); in experiment [3], -84% (active); in experiment [4], -92% (active); in experiment [5], -94.3% (active); in experiment [6], -38.4% (active). The growth in [7] is -89.3% (active); in experiment [9], -81.5% (active); in experiment [10], -15% (active); in [11] it was -60% (active); in [12], -75.7% (active); in experiment [13], -99.7% (active). The growth in [14] was -83.7% (active); in experiment [15] it was -100% (active); in experiment [16], -71% (active); in experiment [17], -95.8% (active); in experiment [19], -12.5% (active).
As for `COc1cc([C@@H](CCO)C[C@H](C)c2ccc3ccccc3c2)cc(OC)c1OC`, the growth was 26.3% in experiment [1]; 11.2% in experiment [2]; -10% (active) in experiment [3]; 37.8% in experiment [4]; 27.8% in experiment [5]; 29.7% in [6]. Moreover, the growth is 28% in [7]; 39.2% in [8]; 61.8% in [9]; 16.1% in experiment [10]; 49.1% in experiment [11]; 42.2% in experiment [12]. Also, the growth was 44.2% in [13]; 49.3% in experiment [14]; 43.6% in experiment [15]; 28.8% in experiment [16]; 25.3% in experiment [17]; 21.6% in experiment [18]. For the same compound, the growth in experiment [19] is 25.7%.
